A selection: hits, their analogues and other compounds. The true share with any hit is near 4.6%.
ssDAF12 agonist: S. stercoralis DAF-12 activation, primary screen; AID 652126; HEK293 ssDAF-12/GRIP1 lit1-tk-luc reporter, luminescence; % of 3 µM dafachronic acid response; 370,000 tested, 1% active; activation, % at 6.8 µM;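 active = activation above the mean over all tested compounds plus 3 SD, cut at about 0.9% in these data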;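 note: 0% = DMSO-only wells and 100% = 3 µM delta7-dafachronic acid wells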
hcDAF-12 act: activators of H. contortus DAF-12 nuclear receptor. HEK293 hcDAF-12 lit1-tk-luc reporter, luminescence; 0% DMSO, 100% Δ7-dafachronic acid. activation, % at 6.8 µM. 370,000 tested, 1.4% active. AID 652067;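 active = activation above the mean of all tested compounds plus 3 SD, cut at about 5.5% in these data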;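 note: 100% = response to 3 µM Δ7-dafachronic acid high control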
DAX1 inh-1: NR0B1 (DAX1) inhibition | P51843 | HEK293 Gal4-DAX1 luciferase reporter, luminescence | inhibition, % at 6.75 µM | 340,000 tested, 0.99% active;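 active = inhibition above the mean over all tested compounds plus 3 SD, cut at about 4.2% in these data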;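 note: 0% = DAX1-transfected cells with DMSO and 100% = empty-vector control cells with DMSO; inhibition shows as a rise in luminescence from relieved DAX1 repression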
hgDAF-12 ag: hgDAF-12 agonism, primary luciferase screen | HEK293 GAL4-hgDAF12 UAS-luciferase reporter, agonist luminescence; normalized to butyrate control | activation, % at 6.8 µM | 370,000 tested, 1.8% active | AID 687014;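 active = activation above a cutoff set at the mean of all screened compounds plus 3 SD, cut at about 10% in these data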;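 note: 0% = DMSO wells and 100% = sodium butyrate wells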
Wee1 stabilizer: blocks degradation of human Wee1 kinase; P30291; HeLa Luc-Wee1K328M stability, luciferase luminescence; 100% = proteasome inhibitor MG132 effect; reporter increase, % at 5 µM; 220,000 tested, 1.2% active; AID 1321;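 active = activation above the mean of all tested compounds plus 3 SD, set per screening run, cut at about 8.8% in these data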;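 note: cells exposed to compound for 20 h before luminescence read; 0% = DMSO alone and 100% = MG132 at 30 µM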
Target sequence (P30291 whole entry K328M): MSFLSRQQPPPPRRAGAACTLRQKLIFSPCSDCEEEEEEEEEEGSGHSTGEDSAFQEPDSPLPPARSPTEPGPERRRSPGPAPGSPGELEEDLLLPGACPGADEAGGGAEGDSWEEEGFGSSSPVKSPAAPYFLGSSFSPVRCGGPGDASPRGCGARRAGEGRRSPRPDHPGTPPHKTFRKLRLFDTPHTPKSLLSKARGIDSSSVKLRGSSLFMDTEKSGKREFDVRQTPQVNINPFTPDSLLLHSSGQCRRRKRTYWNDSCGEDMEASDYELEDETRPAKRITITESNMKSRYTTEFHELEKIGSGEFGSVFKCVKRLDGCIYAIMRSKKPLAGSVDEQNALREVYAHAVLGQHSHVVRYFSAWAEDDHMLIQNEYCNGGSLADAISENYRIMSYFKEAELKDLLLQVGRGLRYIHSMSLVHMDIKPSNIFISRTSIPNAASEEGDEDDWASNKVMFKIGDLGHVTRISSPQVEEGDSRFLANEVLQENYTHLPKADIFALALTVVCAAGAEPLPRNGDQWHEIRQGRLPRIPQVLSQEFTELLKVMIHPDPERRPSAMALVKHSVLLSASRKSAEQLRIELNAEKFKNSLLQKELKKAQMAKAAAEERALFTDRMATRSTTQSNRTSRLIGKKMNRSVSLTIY
DAX1 inh-2: blocks DAX1 repression of SF-1 activated StAR promoter. HEK293T StAR-luciferase reporter, SF-1/DAX-1 repression relief. inhibition, % at 6.8 µM. 370,000 tested, 1.1% active. AID 652010;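 active = inhibition above the mean over all tested compounds plus 3 SD, cut at about 3.6% in these data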;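 note: 0% = DAX-1 cells with DMSO and 100% = cells lacking DAX-1 with DMSO; higher inhibition means more luminescence from relief of DAX-1 repression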
DAX1 inh confirm: NR0B1 (human) inhibition, confirmation | 2,400 tested, 87% active | shares compounds with DAX1 inh-2 | HEK293T StAR-promoter luciferase reporter, SF-1/DAX-1 repression | inhibition, % at 6.8 µM;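 active = inhibition above the average of every tested compound plus 3 SD, cut at about 3.8% in these data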;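 note: 0% = DAX-1 cells with DMSO and 100% = no DAX-1 control cells with DMSO; active compounds raise luminescence by relieving repression of the StAR reporter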
SF1 AF2mut Luc: nonselective inhibitor or artifact in SF-1 mutant DAX1 counter-screen; AID 652136; inhibition, % at 6.8 µM; HEK293 StAR-luciferase, SF-1 AF2 mutant, luminescence; shares compounds with DAX1 inh-2; 2,400 tested, 78% active;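 active = inhibition above the mean of all tested compounds plus 3 SD, cut at about 3% in these data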;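 note: 0% = DAX-1 transfected cells with DMSO and 100% = cells without DAX-1 with DMSO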
LXRb hcDAF ctr: counter-screen for hcDAF-12 agonists: agonists of human LXR-beta | shares compounds with hcDAF-12 act | 3,400 tested, under 10 active | activation, % at 6.8 µM | HEK293 Gal4-LXR tk-luc reporter, luminescence, 24 h; normalized: DMSO 0%, positive control 100%;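 active = mean percent activation of the reporter above a cutoff set as the average over tested compounds plus their standard deviation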
hcDAF12 ag: confirmation of H. contortus DAF-12 agonists; shares compounds with hcDAF-12 act; HEK293 hcDAF-12 lit1-tk-luc reporter, luminescence; % of Δ7-dafachronic acid response; activation, % at 6.8 µM; 3,400 tested, 61% active;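 active = mean activation across triplicate tests above the threshold derived from the earlier primary screen, cut at about 5.5% in these data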;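 note: 0% = DMSO only wells and 100% = 3 µM Δ7-dafachronic acid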
Starred values were filed as active, the others as inactive; . = no result given.

SMILES | ssDAF12 agonist | hcDAF-12 act | DAX1 inh-1 | hgDAF-12 ag | Wee1 stabilizer | DAX1 inh-2 | DAX1 inh confirm | SF1 AF2mut Luc | LXRb hcDAF ctr | hcDAF12 ag
O=C(Nc1ncccc1O)c1ccc2ccccc2c1 | 0 | 9.9* | 0 | 12* | . | 10* | 14* | 7.4* | 1 | 6.9*
CC1CCC(NC(=O)C(=O)Nc2ccc3c(c2)OCO3)CC1 (configuration not stated) | 0 | 7.0* | 2 | 5 | . | 7.8* | 8.9* | 8.8* | 1 | 5.7*
Cc1ccc(C(=O)Nc2ccc3c(c2)nc2n3CCSC2)cc1 | 0 | 7.0* | 0 | 10 | 1 | 4.6* | 13* | 7.5* | 1 | 4
O=C(Nc1ccncc1)c1cc2ccccc2cc1O | 0 | 6.7* | 2 | 12* | . | 6.2* | 7.3* | 5.8* | 1 | 6.3*
Cc1cc(-c2nc3ccccc3s2)ccc1N | 3.1* | 15* | -3 | 12* | . | 6.7* | 10* | 3.1* | 2 | 21*
CCOC(=O)[C@]12CCCC=C1N(Cc1ccc3c(c1)OCO3)C(=O)[C@H](CC(=O)N1CCC(c3ccccc3)CC1)C2 | -1 | -2 | . | -1 | . | 2 | . | . | . | .
CCOC(=O)c1c(SCC(=O)Nc2nccs2)nc(C)c(C)c1C | 0 | 11* | 0 | 5 | . | 6.6* | 4.1* | 2 | 0 | 2
Cc1ccc(/C=N/Nc2nc3ccccc3s2)o1 | 2.8* | 21* | 1 | 13* | 3 | 6.2* | 16* | 9.1* | 2 | 21*
COC(=O)C1=C(C)N(Cc2cccc(C(F)(F)F)c2)C(=NCc2ccc3c(c2)OCO3)NC1c1ccc(F)cc1 (configuration not stated) | -1 | -3 | . | -1 | . | -1 | . | . | . | .
CCOC(=O)N1CCN(C(=O)c2cc(COc3ccc(F)cc3F)on2)CC1 | -1 | -1 | -1 | 2 | . | 1 | . | . | . | .
COc1ccc(S[C@]2(C(=O)N3CCCC3)CC(=O)N(c3ccccc3OC)[C@@H]2c2ccc(OC)cc2)cc1 | -1 | -1 | . | 2 | . | -1 | . | . | . | .
COC(=O)C1(C(=O)OC)C[C@H](/C=C/c2ccccc2)N(Cc2ccccc2OC)[C@@H]1c1cccc(Br)c1 | 0 | -1 | . | 3 | . | 0 | . | . | . | .
C=CC[C@H]1c2ccccc2[C@H]2N3N=Cc4ccccc4[C@H]3[C@H](CCc3ccccc3)C(=O)N2N1C(=O)c1ccccc1 | -1 | -4 | . | -1 | . | -1 | . | . | . | .
Nc1ccccc1SCC(=O)Nc1ccc2c(c1)OCCO2 | 0 | 4 | 2 | 5 | . | 0 | . | . | . | .
O=C(O)c1ccc(N/N=C/c2cc3cc4c(cc3nc2Cl)OCCO4)cc1 | 2.9* | 12* | -5 | 24* | -1 | 7.3* | 25* | 9.6* | 3 | 20*
O=c1oc(Nc2ccccc2F)nc2ccccc12 | 0 | 3 | 3 | 7 | 1 | 1 | . | . | . | .
CC1(C(=O)Nc2ccc(Cl)c(Cl)c2)CCN1Cc1cc2ccccc2o1 (configuration not stated) | -1 | 1 | . | 0 | . | 3 | . | . | . | .
Cc1cccc(/C=N/Nc2nncc3ccccc23)c1 | 1 | 12* | 0 | 18* | -1 | 14* | 12* | 4.9* | 2 | 12*
CC(C)c1ccc(-n2nc3ccc(N)cc3n2)cc1 | 2.2* | 9.8* | 0 | 15* | 4 | 5.1* | 14* | 7.8* | 2 | 18*
Cc1ccn2c(CC(C)(C)C)c(-c3ccc(F)cc3)nc2c1 | 1 | 6.7* | 3 | 10 | . | 5.6* | 8.8* | 6.6* | 1 | 4
